The text below walks through data of PubChem BioAssay (NCI).

Molecules are shown by their SMILES. This is part of a sample that, as a whole, favours compounds with a hit. Of some 83,000 tested, about 20% had one in any assay.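 A percent growth of 40 corresponds to 60% growth inhibition; 0 means no net growth; -100 means all cells died. Active threshold: below 10.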 Unmarked numbers belong to inactive results. Activity calls are given as the source filed them.

This assay concerns HT29 colon. In words: NCI-60 one-dose screen, 48 h (100 = growth as untreated, 0 = no growth, -100 = all killed). As to conditions: 10 µM unless noted.
In the case of `COC(=O)c1ccc2c(c1)nc(-c1ccc(O)c(OC)c1)n2-c1cc(C(C)(C)C)[nH]n1`, the growth is 96.3%. Turning to `Cc1nc(N)[nH]c(=O)c1C`, the growth was 107%.

Regarding `O=C1/C(=C/c2ccc([N+](=O)[O-])o2)Oc2ccc(Cl)cc21`, the growth was -15.3% (active). As for `O=[N+]([O-])c1ccc2c(c1)S(=O)c1cc([N+](=O)[O-])ccc1N2`, the growth was 95%. Next, `Clc1ccc2nc(Cl)c3ccccc3c2c1`: 44.5%; `CC(=O)Oc1ccc(C23c4ccccc4C2(OC(C)=O)c2cc(OC(C)=O)ccc23)cc1` (stereo not drawn): 111%; `Nc1ccc2c(c1)/C(=N/O)c1cc([N+](=O)[O-])ccc1-2`: 88.7%.

`CN1CCCC1c1cccnc1` (stereo not drawn): the growth was 115%.

For the compound `COc1ccc(-c2cnnn2-c2cc(OC)c3c(c2)OCO3)cc1`, the growth was 1.26% (active). Under `Cc1nn(-c2ccc(Br)cc2)c2nc3c(nc12)C(=O)C(=O)c1ccccc1-3` stands 99.8%; under `Cn1cc(-c2csc(-c3cn(C)c4ncccc34)n2)c2cc(Br)cnc21`, 100%; under `OC(Cc1cccnc1)c1ccccc1` (stereo not drawn), 106%. With `C/C(=N/N=C(N)N)c1ccc(Cl)cc1`, the growth is 80.9%. Next, `Cc1nn(-c2ccccc2)c2nc3c(nc12)C(=O)CCC3`: 99%; `C[n+]1ccc(C#N)c2ccccc21`: 65.1%. Under `CCCCCCCC/C=C/CCCCCCCC1=NC(C)(C)CN1CC(C)O` (stereo not drawn) stands -64.8% (active); under `O=C1Nc2ccccc2C12Nc1cc(Cl)ccc1S2` (stereo not drawn), 95.4%; under `CCC(CC)NCCCCCNc1cc(OC)cc2cccnc12`, 77.3%.
